Results filed as inconclusive are left out. Active and inactive are the calls of the source. Calls follow the shape of the dose curve; as a rule, active = well fitted cell-killing curve with a large enough effect; inconclusive = small, poorly fitted or top-dose-only effect, or effect the other way; inactive = no such curve, though single readings can be large or run the other way. *1 amine or outer side, *2 acyl side, *3 side chain or, on linkers, in order; H or OH if unused. Where a SMILES comes first, the peptide text is derived from it. Bridges are numbered along the chain shown (N, C = ends). Roman numbers before positions name the chains, in order. [ ]: non-standard residue; d: D form. Actinocin(9to1) = Cc1c2oc3c(C)ccc(C(=O)[*:1])c3nc-2c(C(=O)[*:2])c(N)c1=O; NMeV = CN[C@H](C(=O)O)C(C)C; Sar = CNCC(=O)O
tested on: SW626; test: Confirmatory qHTS for gynecologic anti-cancer compounds from libraries of approved drugs and bioactive compounds; details: gynecologic cancer cell panel viability, ATPlite luminescence, 48 h; series mostly up to 57.6 µM; activity change, negative = viability loss: at the top concentration; also: nearly all actives have a fitted effect of over 55% in size
Summary of the method: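 ATPlite luminescence read-out of cell viability; IC50 from 11-point 1:3 titrations, 57.5 uM to 0.977 nM, 48 h compound exposure at 37 C, 5% CO2. Cells seeded at 1,000/well 16 h before dosing.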
% is scaled to controls: 0 for no effect and ±100 for the full control effect; potency is read from the fitted curve at half-maximal effect.

Row | Structure (SMILES) | activity change, negative = viability loss | Potency
1 | CCCCN(CCCC)C(=O)CN1C[C@H](c2ccc3c(c2)OCO3)[C@@H](C(=O)O)[C@@H]1c1ccc(OC)cc1 | -13% (inactive) | –
2 | CCCCc1oc2ccccc2c1C(=O)c1cc(I)c(OCCN(CC)CC)c(I)c1 | – | 79.4 µM (active)
3 | NC(=O)c1ccc2nc(-c3ccc(Oc4ccc(Cl)cc4)cc3)[nH]c2c1 | -27.1% (inactive) | –
4 | CN(C)C(CCOc1cccc2ccccc12)c1ccccc1 (stereo not given) | -9.38% (inactive) | –
5 | Cc1nc(Nc2n[nH]c3c2CN(C(=O)NC(CN(C)C)c2ccccc2)C3(C)C)c2sccc2n1 (stereo not given) | -17.1% (inactive) | –
6 | CN(C[C@@H]1COCCO1)S(=O)(=O)Nc1ccc2ccc3ncc(-c4cnn(C)c4)cc3c(=O)c2c1 | 0.279% (inactive) | –
7 | CC(C)Oc1ccc(C(=O)NC(CNC(=O)CN(C)C)Cc2ccc(-c3cn4cccc(C(C)O)c4n3)cc2)cc1Cl (stereo not given) | -23.5% (inactive) | –
8 | NC1(c2ccc(-c3nc4ccn5c(=O)[nH]nc5c4cc3-c3ccccc3)cc2)CCC1 | -17.6% (inactive) | –
9 | Cc1c2oc3c(C)ccc(C(=O)N[C@@H]4C(=O)N[C@H](C(C)C)C(=O)N5CCC[C@H]5C(=O)N(C)CC(=O)N(C)[C@@H](C(C)C)C(=O)O[C@@H]4C)c3nc-2c(C(=O)N[C@@H]2C(=O)N[C@H](C(C)C)C(=O)N3CCC[C@H]3C(=O)N(C)CC(=O)N(C)[C@@H](C(C)C)C(=O)O[C@@H]2C)c(N)c1=O (I: T[dV]P[Sar][NMeV] / II: T[dV]P[Sar][NMeV]; ester I:1-I:C, II:1-II:C; linker I:N-II:N via Actinocin(9to1)) | – | 0.0863 µM (active)
10 | Cc1cnc(Nc2ccc(CN3CCOCC3)cc2)nc1Nc1cccc(S(=O)(=O)NC(C)(C)C)c1 | – | 15.3 µM (active)
11 | Cc1cc(CN2CCN(c3c(Br)cnc4nc(-c5ccc(N6CCN(C)CC6)cc5)[nH]c34)CC2)no1 | – | 24.3 µM (active)
12 | COc1ccc2cc3[n+](cc2c1OC)CCc1cc2c(cc1-3)OCO2 | 0.945% (inactive) | –
13 | CC[C@]1(O)C[C@H]2CN(CCc3c([nH]c4ccccc34)[C@@](C(=O)OC)(c3cc4c(cc3OC)N(C=O)[C@H]3[C@@](O)(C(=O)OC)[C@H](OC(C)=O)[C@]5(CC)C=CCN6CC[C@]43[C@@H]65)C2)C1 | -23.3% (inactive) | –
14 | C=CC(=O)Nc1cccc(Oc2nc(Nc3ccc(N4CCN(C)CC4)cc3)ncc2Cl)c1 | – | 24.3 µM (active)
15 | Cc1cnc(Nc2ccc(F)cc2Cl)nc1-c1c[nH]c(C(=O)NC(CO)c2cccc(Cl)c2)c1 (stereo not given) | -11.9% (inactive) | –
16 | c1nc2nc(Nc3ccc(N4CCOCC4)cc3)nc(NC3CCCCC3)c2[nH]1 | -14.1% [at 19.5 µM] (inactive) | –
17 | Cc1cc(Nc2nc(N[C@@H](C)c3ccc(F)cc3)c(C#N)cc2F)n[nH]1 | – | 5.44 µM (active)
18 | Cc1ccc(C(=O)Nc2ccc(Oc3cc4cnn(C)c4cc3-c3cn[nH]c3)c(F)c2)c(=O)n1-c1ccc(F)cc1 | – | 4.32 µM (active)
19 | O=c1[nH]c(=O)n([C@H]2C[C@H](O)[C@@H](CO)O2)cc1C(F)(F)F | -9.33% (inactive) | –
20 | O=C(c1ccc(/C=C/c2n[nH]c3ccccc23)cc1)N1CCNCC1 | – | 15.3 µM (active)
21 | Cc1cc(SCc2sc(-c3ccc(C(F)(F)F)cc3)nc2C)ccc1OCC(=O)O | 2.54% (inactive) | –
22 | Nc1ccccc1NC(=O)c1ccc(CNC(=O)OCc2cccnc2)cc1 | – | 3.06 µM (active)
23 | C1CCC(C(CC2CCCCN2)C2CCCCC2)CC1 (stereo not given) | – | 27.3 µM (active)
24 | CN(C)c1ccc(-c2nc3ncc(Cl)c(N4CCN(CC(=O)Nc5nccs5)CC4)c3[nH]2)cc1 | -9.1% [at 19.5 µM] (inactive) | –
25 | CN(c1nccc(=O)[nH]1)C1CCN(c2nc3ccccc3n2Cc2ccc(F)cc2)CC1 | 15.2% (inactive) | –
26 | CN(C)/N=N/c1nc[nH]c1C(N)=O | 7.16% (inactive) | –
27 | Nc1ncnc2c1ncn2[C@@H]1O[C@H](CO)C[C@H]1O | -5.75% (inactive) | –
28 | O=c1c2ccccc2nc2n1CCc1c-2[nH]c2ccccc12 | -13.4% (inactive) | –
29 | CC[C@H](Nc1ncnc2nc[nH]c12)c1nc2cccc(F)c2c(=O)n1-c1ccccc1 | -5.07% [at 10.7 µM] (inactive) | –
30 | Fc1cc(-c2cccc3ncc(-c4cnn(C5CCNCC5)c4)nc23)cc(F)c1CN1CCOCC1 | – | 27.3 µM (active)

Source: PubChem BioAssay AID1345085 (National Center for Advancing Translational Sciences (NCATS), 2018)
